{"source": "PubChem BioAssay (NCATS)", "note": "Inconclusive results are not listed. Entries that show only a call come without a potency. Activity calls are given as the source filed them. Calls follow the shape of the dose curve; as a rule, active = well fitted inhibition curve with a large enough effect; inconclusive = small, poorly fitted or top-dose-only effect; inactive = flat fitted curve, though single readings scatter. Potency is read from the fitted curve at half-maximal effect."}
{"biological_target": "Voltage-gated inwardly rectifying potassium channel KCNH2 (Homo sapiens) (UniProt Q12809)", "sequence (Q12809 whole entry, looked up)": "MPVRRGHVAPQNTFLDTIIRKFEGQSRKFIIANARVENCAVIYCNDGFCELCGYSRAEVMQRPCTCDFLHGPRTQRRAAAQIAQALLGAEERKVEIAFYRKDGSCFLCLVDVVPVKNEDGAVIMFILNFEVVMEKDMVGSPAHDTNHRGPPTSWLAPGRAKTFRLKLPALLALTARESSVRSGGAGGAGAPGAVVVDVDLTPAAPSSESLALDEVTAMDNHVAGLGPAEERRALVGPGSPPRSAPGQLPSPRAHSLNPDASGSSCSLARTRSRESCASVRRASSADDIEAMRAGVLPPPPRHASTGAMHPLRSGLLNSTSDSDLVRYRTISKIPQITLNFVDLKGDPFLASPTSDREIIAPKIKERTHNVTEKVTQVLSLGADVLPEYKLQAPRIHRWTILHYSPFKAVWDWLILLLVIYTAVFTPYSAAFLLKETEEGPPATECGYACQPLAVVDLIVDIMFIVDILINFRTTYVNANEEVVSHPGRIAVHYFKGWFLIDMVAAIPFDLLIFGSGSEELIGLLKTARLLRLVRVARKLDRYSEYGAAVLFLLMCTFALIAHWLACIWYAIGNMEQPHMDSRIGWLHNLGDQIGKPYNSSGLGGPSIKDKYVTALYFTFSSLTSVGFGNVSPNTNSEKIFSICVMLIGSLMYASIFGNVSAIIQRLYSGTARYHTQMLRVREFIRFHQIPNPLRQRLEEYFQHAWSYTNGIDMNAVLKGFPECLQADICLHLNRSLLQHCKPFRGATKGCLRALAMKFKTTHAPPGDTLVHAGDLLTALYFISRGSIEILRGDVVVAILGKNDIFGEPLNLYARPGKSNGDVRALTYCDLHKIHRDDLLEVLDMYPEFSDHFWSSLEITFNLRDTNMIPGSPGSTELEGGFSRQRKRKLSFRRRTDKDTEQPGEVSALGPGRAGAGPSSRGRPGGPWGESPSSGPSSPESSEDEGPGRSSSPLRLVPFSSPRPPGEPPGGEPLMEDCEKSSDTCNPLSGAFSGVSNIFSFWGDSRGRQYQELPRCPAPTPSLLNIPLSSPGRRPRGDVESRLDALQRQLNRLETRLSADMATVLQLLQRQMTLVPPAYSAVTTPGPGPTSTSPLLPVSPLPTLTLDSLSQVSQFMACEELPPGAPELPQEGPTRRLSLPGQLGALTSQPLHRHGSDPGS", "assay": "qHTS Assay for Small Molecule Inhibitors of the Human hERG Channel Activity (AID 588834);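 also: lower thallium flux fluorescence means stronger hERG block; nearly all actives have a fitted effect of over 50% in size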", "conditions": "U2OS BacMam hERG, FluxOR thallium flux fluorescence; series mostly up to 46.1 µM", "in_short": "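Homogeneous FluxOR thallium flux assay using hERG-expressing U2OS cells (BacMam). Compound treatment about 10 minutes preceded stimulation; reduced fluorescence taken as channel block.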"}
{"smiles": "CCC(=O)c1ccc2c(c1)N(CCCN1CCN(CCO)CC1)c1ccccc1S2", "Potency": "5.01 µM (active)"}
{"smiles": "CC(C)(C)NCC(O)CSc1nc(-c2ccc(C(N)=O)s2)cs1", "note": "(stereo not given)", "Potency": "inactive"}
{"smiles": "Nc1nc(NC2CC2)c2ncn([C@@H]3C=C[C@@H](CO)C3)c2n1", "Potency": "inactive"}
{"smiles": "Cc1cc(O)c2c(c1)O[C@@]1(C)CC[C@H]3C(C)(C)CCCC34CO[C@@H]2[C@H]41", "note": "(stereo not given in full)", "Potency": "inactive"}
{"smiles": "CCCCCCCCCCCCCC(=O)OCC(COP(=O)([O-])OCC[N+](C)(C)C)OC(=O)CCCCCCCCCCCCC", "note": "(stereo not given)", "Potency": "inactive"}
{"smiles": "CO/N=C(\\C(=O)N[C@@H]1C(=O)N2C(C(=O)O)=CCS[C@H]12)c1csc(N)n1", "Potency": "inactive"}
{"smiles": "CC(C)(CO)[C@@H](O)C(=O)NCCCC(=O)O", "Potency": "inactive"}
{"smiles": "NC[C@H]1O[C@H](O[C@H]2[C@H](O)[C@@H](O[C@H]3O[C@H](CO)[C@@H](O)[C@H](N)[C@H]3O)[C@H](N)C[C@@H]2N)[C@H](N)C[C@@H]1O", "Potency": "inactive"}
{"smiles": "CC[C@H](CC[C@@H](C)[C@H]1CC[C@H]2[C@@H]3CC=C4C[C@@H](O)CC[C@]4(C)[C@H]3CC[C@]12C)C(C)C", "Potency": "inactive"}
{"smiles": "NC(=O)OCC(O)COc1ccc(Cl)cc1", "note": "(stereo not given)", "Potency": "inactive"}
{"smiles": "C[C@@H]1NC(=O)[C@@H](N)CNC(=O)[C@H](C2CCNC(N)=N2)NC(=O)/C(=C/NC(N)=O)NC(=O)[C@H](CNC(=O)C[C@@H](N)CCCN)NC1=O", "note": "(stereo not given in full)", "Potency": "inactive"}
{"smiles": "O=[N+]([O-])O[C@@H]1CO[C@H]2[C@@H]1OC[C@@H]2O", "Potency": "inactive"}
{"smiles": "C[S+](C)CCC(N)C(=O)O", "note": "(stereo not given)", "Potency": "inactive"}
{"smiles": "CC(=NCc1ccccc1)c1ccccc1O", "Potency": "inactive"}
{"smiles": "CCOC(=O)[C@H](CS)NCCN[C@@H](CS)C(=O)OCC", "Potency": "inactive"}
{"smiles": "NC[C@@H]1CC[C@@H](N)[C@@H](O[C@H]2[C@H](O)[C@@H](O[C@H]3O[C@H](CO)[C@@H](O)[C@H](N)[C@H]3O)[C@H](N)C[C@@H]2N)O1", "Potency": "inactive"}
{"smiles": "CC(=O)N[C@@H](C=O)[C@@H](O)[C@H](O)[C@H](O)CO", "Potency": "inactive"}
{"smiles": "CCN(CC)CCC(=O)N1c2ccccc2Sc2ccc(Cl)cc21", "Potency": "14.1 µM (active)"}
{"smiles": "CNCC(=O)N[C@@H](CCCN=C(N)N)C(=O)N[C@H](C(=O)N[C@@H](Cc1ccc(O)cc1)C(=O)N[C@H](C(=O)N[C@@H](Cc1cnc[nH]1)C(=O)N1CCC[C@H]1C(=O)N[C@@H](C)C(=O)O)C(C)C)C(C)C", "Potency": "inactive"}
{"smiles": "CC[C@@H](C)[C@H](N)C(=O)O", "Potency": "inactive"}
{"smiles": "CCN(CC)C(=S)S", "Potency": "inactive"}
{"smiles": "CO[C@H]1C[C@H](O[C@@H]2/C(C)=C/C[C@@H]3C[C@@H](C[C@]4(CC[C@H](C)[C@@H](C5CCCCC5)O4)O3)OC(=O)[C@@H]3C=C(C)/C(=N/O)[C@H]4OC/C(=C\\C=C\\[C@@H]2C)[C@]43O)O[C@@H](C)[C@@H]1O", "Potency": "inactive"}
{"smiles": "CC(=O)O[C@@H]1CC2CCC1(C)C2(C)C", "note": "(stereo not given in full)", "Potency": "inactive"}
{"smiles": "C=CC[C@@H]1/C=C(\\C)C[C@H](C)C[C@H](OC)[C@H]2O[C@@](O)(C(=O)C(=O)N3CCCC[C@H]3C(=O)O[C@H](/C(C)=C/[C@@H]3CC[C@@H](O)[C@H](OC)C3)[C@H](C)[C@@H](O)CC1=O)[C@H](C)C[C@@H]2OC", "Potency": "inactive"}
{"smiles": "CC12CCC(C[N+](C)(CCC[N+](C)(C)C)C1)C2(C)C", "note": "(stereo not given)", "Potency": "inactive"}
